# From PubChem BioAssay
# VP16 counter: inhibits Gal4-VP16 luciferase reporter, ROR gamma counter-screen. Drosophila S2 Gal4-VP16 UAS-luciferase, luminescence, 20 h. Potency, µM (highest dose often 53.6 µM), inactives show top-dose activity, negative = inhibition, hits mostly inhibitors. actives 3.5% (n = 310,000). AID 2546;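 further: Gal4-VP16 expression switched on by copper sulfate through the metallothionein promoter; potency means the concentration at half of the fitted maximal effect; nearly all actives have a fitted effect of over 50% in size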
# TSHR antagonist: human thyrotropin receptor antagonism | P16473 | TSHR-expressing cells, TSH-stimulated cAMP HTRF, 2 h; stronger effect = lower value | activity change, negative = inhibition, % at 11.5 µM | actives 0.2% (n = 330,000);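 active means activity change below a set negative limit, meaning inhibition stronger than a set level, cut at about -70% in these data; inconclusive means activity change between two set negative limits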
# Target sequence (P16473 whole entry, looked up): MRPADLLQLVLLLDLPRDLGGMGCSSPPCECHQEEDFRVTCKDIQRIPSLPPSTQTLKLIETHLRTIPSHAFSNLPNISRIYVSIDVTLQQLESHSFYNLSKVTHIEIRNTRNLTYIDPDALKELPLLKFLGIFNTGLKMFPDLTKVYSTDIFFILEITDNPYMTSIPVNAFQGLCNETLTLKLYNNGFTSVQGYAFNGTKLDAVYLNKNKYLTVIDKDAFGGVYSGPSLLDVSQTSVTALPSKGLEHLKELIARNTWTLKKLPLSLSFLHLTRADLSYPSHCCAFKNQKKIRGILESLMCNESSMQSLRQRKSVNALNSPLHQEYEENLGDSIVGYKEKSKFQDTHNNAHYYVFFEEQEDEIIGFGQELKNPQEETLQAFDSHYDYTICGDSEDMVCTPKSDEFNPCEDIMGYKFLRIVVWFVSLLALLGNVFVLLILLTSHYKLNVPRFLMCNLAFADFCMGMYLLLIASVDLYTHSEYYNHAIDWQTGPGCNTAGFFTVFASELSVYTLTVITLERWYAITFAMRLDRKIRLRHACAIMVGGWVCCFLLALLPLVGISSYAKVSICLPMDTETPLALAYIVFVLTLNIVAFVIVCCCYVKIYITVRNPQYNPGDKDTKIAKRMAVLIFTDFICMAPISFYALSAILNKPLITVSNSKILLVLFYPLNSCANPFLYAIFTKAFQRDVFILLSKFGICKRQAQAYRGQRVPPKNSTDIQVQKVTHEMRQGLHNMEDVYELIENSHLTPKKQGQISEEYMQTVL
#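 Cell-based HTRF cAMP assay; TSHR cells + compound, TSH EC80 (4nM final), 2 h, 37 deg C. Lysis with anti-cAMP cryptate and cAMP-d2, 30 min RT, read 665/620 nm.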
# Coupling enz: coupling enzyme interference in Giardia aldolase counter-screen; coupling enzyme system counterscreen, AmpLite Red fluorescence; activity change, negative = inhibition, % at 58.2 µM, hits read low; actives 0.67% (n = 290,000); in the data active means activity change below about -30%
#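 Compounds tested against the coupling enzymes alone at 57.5 uM final; readout was AmpLite Red fluorescence (525/598 nm) after 20 min at RT.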
# ELG1 repair inh: blocks ELG1-dependent DNA repair in HEK293T cells | HEK293T ELG1-luciferase reporter, luminescence, 16 h; DNA damage induced by 5-fluorouridine | actives 2.3% (n = 330,000) | Potency, µM (highest dose often 46.1 µM), for inactives: top-dose activity change, negative = inhibition, usual class: inhibitors; further: potency means the concentration at half of the fitted maximal effect; nearly all actives have a fitted effect of over 55% in size
#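 HEK293T cells expressing luciferase-tagged ELG1 (2,000/well) received 5-Fluorouridine plus compound or DMSO for 16 hr at 37 °C. Luciferase was read by ONE-Glo luminescence after 30 min at room temperature.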
# RORgamma inh: blocks mouse ROR gamma transcriptional activity; Drosophila S2 Gal4-RORgamma UAS-luciferase reporter, 20 h; P51450; actives 5.4% (n = 310,000); Potency, µM (titrated, usually from 53.6 µM), for inactives: at the top dose activity change, negative = inhibition, hits mostly inhibitors; further: potency means the concentration at half of the fitted maximal effect; nearly all actives have a fitted effect of over 60% in size
#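 Using a luciferase readout, inhibitors were identified by reduced reporter activity in Drosophila cells coexpressing a copper-inducible Gal4–ROR gamma fusion and UAS-driven Photinus luciferase, incubated 20 hr after 700 uM copper sulfate.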
# * = called active by the depositor; ? = inconclusive; · = no result shown; [ ] = remark or other dose. An excerpt weighted towards active compounds, which were near 8% of everything screened. Unless noted, the call rests on the fitted dose curve; in most records, active means well fitted curve in the direction sought with a large enough effect; inconclusive means small, poorly fitted or top-dose-only effect, or another doubt; inactive means no such curve, though single readings can be large; an effect the other way counts as inactive or inconclusive. On the % scale 0 is the no-effect control and ±100 the full control effect.
SMILES,VP16 counter,TSHR antagonist,Coupling enz,ELG1 repair inh,RORgamma inh
O=C(NCc1ccc2c(c1)OCO2)C(=O)NCC1OCCCN1S(=O)(=O)c1ccc(F)cc1 (stereo not given),-2%,2,·,-4%,?
COc1ccc(/C=C/C(=O)ONC2=NCCCCC2)cc1OC,-24%,3,1,-8%,11µM*
O=C=Nc1ccc(Cl)c(Cl)c1,-23%,·,·,·,?
COc1cc([N+](=O)[O-])ccc1NC(=O)Nn1cnnc1,0%,-1,2,0%,-10%
Cc1ccc(N2CN(Cc3ccco3)CNC2=S)c(C)c1,-3%,43,0,22%,-2%
CCOC(=O)c1c(NC(=S)N2CCN(C)CC2)sc2c1CCN(C(=O)OCC)C2,-3%,-10,-3,16µM*,-22%
O=c1cc(-c2ccccc2)[nH]n1-c1nc2ccccc2s1,?,-19,3,-22%,8.9µM*
Cc1ccc2nc(NC(=O)CCCC(=O)O)sc2c1,0.79µM*,-7,-2,-16%,1.1µM*
CC(=O)Nc1nc(-c2ccccc2)nc(-c2ccccc2OC(C)=O)n1,-25%,8,1,21µM*,-3%
COc1ccc(-c2nnc(SCC(=O)c3ccc(O)cc3O)o2)cc1,?,-18,2,?,5.6µM*
O=C(N/N=C/c1cccc2cccnc12)c1ccccc1O,0.79µM*,-4,-19,?,0.35µM*
Cc1c(C(c2ccc(F)cc2)c2c(C)n(C)n(-c3ccccc3)c2=O)c(=O)n(-c2ccccc2)n1C,-12%,-2,5,-5%,-17%
CC(C)Oc1cccc(C(=O)C2CCCN(Cc3ccc(Oc4ncccn4)cc3)C2)c1 (stereo not given),-9%,5,1,-19%,4%
Cc1cc(-n2c(C)cc(C(=O)CSc3ncnc4ccccc34)c2C)no1,5µM*,-49,-11,-12%,?
CCOC(=O)c1ccc(NC(=O)CCc2nc(-c3ccccc3)no2)cc1,-1%,-18,-2,26µM*,48%
COCCCn1c(SCc2nnc(-c3ccc(OC)c(OC)c3)o2)nc2ccccc2c1=O,-6%,9,2,12µM*,?
CC(C)COc1ccc(C(=O)N/N=C/c2ccoc2)cc1,14µM*,-16,-1,?,18µM*
COc1ccc(C(=O)/C=C/c2ccccc2)c(O)c1,-4%,-15,0,?,-43%
CN1/C(=C\C(=S)NC(=O)c2cccc(Br)c2)C(C)(C)c2ccccc21,6.3µM*,-25,1,?,?
Cc1ccccc1/C=N/n1c(-c2cc(-c3ccccc3)n[nH]2)n[nH]c1=S,?,-32,0,7%,?
CN(C)c1nc(N)nc(CSc2ncc(Cl)cc2Cl)n1,-29%,-6,1,22%,13µM*
CCO[Si](CCCN)(OCC)OCC,-19%,·,·,·,-7%
CCCCC(C=O)NC(=O)C(CC(C)C)NC(=O)OCc1ccccc1 (stereo not given),-18%,·,6,·,10%
COc1ccc(C2/C=C\CN(S(=O)(=O)c3ccc(C)cc3)[C@H](Cc3ccccc3)C(=O)N2Cc2ccc(F)cc2)cc1 (stereo not given in full),3%,-7,4,8%,-44%
CC1(C)Oc2ccc(/C=C/C(=O)N3CCOCC3)c(O)c2C(N2CCOCC2)C1O (stereo not given),6%,-4,-1,?,17%
SMILES,VP16 counter,TSHR antagonist,Coupling enz,ELG1 repair inh,RORgamma inh
CCOC(=O)c1ccc(N2CN(CCc3ccccc3)CNC2=S)cc1,?,11,4,17%,?
CC(C)CN(C[C@@H](OP(=O)(O)O)[C@H](Cc1ccccc1)NC(=O)O[C@@H]1CCOC1)S(=O)(=O)c1ccc(N)cc1,3%,·,·,·,24%
Cc1cc(C(=O)NC2CCCc3c2cnn3-c2cccc(C)c2C)no1 (stereo not given),?,3,4,?,?
O=C(OCCOc1ccc(Br)cc1)c1ccc(Cl)c(S(=O)(=O)N2CCOCC2)c1,·,-30,·,-12%,·
O=C(COC(=O)c1cccnc1Cl)Nc1cc(S(=O)(=O)N2CCCCCC2)ccc1Cl,·,-32,·,-8%,·
CN(C(=O)COC(=O)C1(C)CC1(Cl)Cl)c1c(N)n(Cc2ccccc2)c(=O)[nH]c1=O (stereo not given),·,21,·,2%,·
Cc1cccc(C(=O)Nc2ccc(N3CCC(CCN4CCOCC4)CC3)c(C(=O)O)c2)c1,·,9,·,·,·
Nc1nc(Nc2ccccc2)nc(NCc2ccco2)c1[N+](=O)[O-],2%,3,0,?,?
